In PubChem BioAssay (NCATS):
Inconclusive results are not listed. Active and inactive are the calls of the source. Calls follow the shape of the dose curve; as a rule, active = well fitted inhibition curve with a large enough effect; inconclusive = small, poorly fitted or top-dose-only effect; inactive = flat fitted curve, though single readings scatter.

Assay: P-glycoprotein substrates identified in KB-8-5-11 adenocarcinoma cell line, qHTS therapeutic library screen (AID 1346987); also: nearly all actives have a fitted effect of over 65% in size
Conditions: KB-8-5-11 (P-gp overexpressing) viability, CellTiter-Glo, 72 h; series mostly up to 44.5 µM; activity change, negative = cytotoxicity: at the top concentration
In short: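 KB-8-5-11: colchicine-selected sub-line of KB-3-1 over-expressing P-gp; assay medium lacked colchicine. 72 h drug exposure at 37 degree C, CellTiter-Glo.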
% is scaled to controls: 0 for no effect and ±100 for the full control effect.

Structure (SMILES)	activity change, negative = cytotoxicity	Potency	outcome
CC(=O)Nc1c(I)c(NC(C)=O)c(I)c(C(=O)O)c1I	0.325% (inactive)	–	–
C[N+](C)(C)CCO	–	inactive	–
CCCC(=O)c1cc(O)c(O)cc1O	-21.7% [at 93.4 µM] (inactive)	–	–
Cn1cc(S(C)=O)c(=O)c2ccc(F)cc21 (centres undefined)	1.28% (inactive)	–	–
O=C(Oc1ccccc1)c1cccc(C(=O)Oc2ccccc2)c1	-6.25% [at 93.4 µM] (inactive)	–	–
Cc1ccccc1N1CCN(CCc2nnc3n2CCCC3)CC1	-24% (inactive)	–	–
CCNC(=O)NCCCOc1cccc(CN2CCCCC2)c1	-3.49% (inactive)	–	–
Cc1ccccc1C(=O)N1CC/C(=N\OS(=O)(=O)O)c2ccc(Cl)cc21	0.981% (inactive)	–	–
CC(=O)OCC[N+](C)(C)C	2% (inactive)	–	–
CC(=O)Nc1ccn(C2COC(COC(=O)c3ccccc3)O2)c(=O)n1 (centres undefined)	0.86% (inactive)	–	–
CC(C)C[C@H](NC(=O)CNC(=O)[C@H](Cc1ccc(O)cc1)NC(=O)[C@H](CO)NC(=O)[C@H](Cc1c[nH]c2ccccc12)NC(=O)[C@H](Cc1cnc[nH]1)NC(=O)[C@@H]1CCC(=O)N1)C(=O)N[C@@H](CCCN=C(N)N)C(=O)N1CCC[C@H]1C(=O)NCC(N)=O (stereo in doubt)	1.56% (inactive)	–	–
Nc1nnnn1-c1ccccc1	-10.9% (inactive)	–	–
CC(C(=O)O)c1ccc(/C=C2\CCCCC2=O)cc1 (centres undefined)	–	–	inactive
CC(=O)OCC(=O)Nc1cc(C#N)cc(NC(=O)COC(C)=O)c1Cl	–	–	inactive
